Results reported in PubChem BioAssay (Tox21).
Results filed as inconclusive are left out. The source made the active and inactive calls. The call rests on the fitted dose curve; in most records, active means well fitted cell-killing curve with a large enough effect in the repeat runs; inconclusive means weak or mixed curves; inactive means no such curve, though single readings can be large or run the other way.

experiment: qHTS assay for identifying genotoxic compounds that show differential cytotoxicity against isogenic chicken DT40 cell lines with known DNA damage response pathways - Rad54/Ku70 mutant cell line (AID 743015); conditions: DT40 Rad54/Ku70 mutant viability, CellTiter-Glo, 40 h; series mostly up to 66.8 µM; activity change, negative = cytotoxicity: at the top concentration; further: nearly all actives have a fitted effect of over 60% in size
Text: National Center for Advancing Translational Sciences [NCATS]
NIH Chemical Genomics Center [NCGC]
U.S. Environmental Protection Agency [EPA]
National Institutes of Environmental Health Sciences [NIEHS]
National Toxicology Program [NTP]
U.S. Food and Drug Administration [FDA]
DNA repair pathways play a critical role in cellular homeostasis by repairing DNA damage induced by endogenous processes and xenobiotics. Isogenic chicken DT40 cell lines deficient in different DNA repair pathways can be used to identify genotoxic compounds and aid in characterizing the nature of the DNA damage induced. Two DNA repair-deficient cell lines with disrupted genes, Rad54/Ku70 or Rev3, were used to screen the Tox21 10K compound library. Possible genotoxicity was based on the presence of a significant increase in cytotoxicity in one or more of the DNA repair-deficient cell lines compared to that observed in the parental DNA repair-proficient cell line. CellTiter Glo viability assay (Promega, Madison, WI) was used to measure cell viability in these cells after compound treatment. This assay includes the data from the Rad54/Ku70 mutant cell line.
Tox21 Assay Protocol Summary:
300 DT40 mutant cells in 5 uL/well were dispensed into white, solid-bottom 1536-well plates using a Multidrop Combi (ThermoFisher Scientific, Waltham, MA) dispenser. After the assay plates were incubated at 37 C/5% CO2 for approximately 0.5 hour, 23 nL of compounds dissolved in DMSO, positive controls or DMSO only was transferred into the assay plate by a pintool work station (Kalypsys, San Diego, CA). The assay plates were incubated at 37 C/5% CO2 for 40 hours. After 5 uL per well of CellTiter-Glo reagent was added into each well of the assay plates, the plates were incubated for 30 min at room temperature and the luminescence intensity of the plates was measured using a ViewLux (PerkinElmer, Shelton, CT) plate reader.
On the % scale 0 is the no-effect control and ±100 the full control effect; potency means the concentration at half of the fitted maximal effect.

| SMILES | Potency | activity change, negative = cytotoxicity |
| --- | --- | --- |
| NC(Cc1ccc(F)cc1)C(=O)O (stereo not given) | 1.87 µM (active) |  |
| COC(C)CCO (stereo not given) |  | 22.8% (inactive) |
| O=C1N(c2ccccc2)c2ccccc2C1(Cc1ccncc1)Cc1ccncc1 |  | 2.43% (inactive) |
| CCCCNC(=S)NCCCC | 24.3 µM (active) |  |
| C=CCCCCCCCCO |  | 5.85% (inactive) |
| CCCCCOc1ccc(C2SC(=O)NC2=O)cc1OCC (stereo not given) |  | -11.9% (inactive) |
| CCN(CC)C(=O)N(CC)CC |  | -2.66% (inactive) |
| CCCC1CCC(=O)O1 (stereo not given) |  | 1.65% (inactive) |
| CCCCCCOc1ccc(N)cc1 | 54.5 µM (active) |  |
| Cc1cc(S(=O)(=O)O)c(N)cc1Cl |  | 3.84% [at 95.1 µM] (inactive) |
| NC(=O)Cc1cccc(C(=O)c2ccccc2)c1N |  | -14.9% (inactive) |
| COc1ccccc1OCC(O)COC(N)=O (stereo not given) |  | 5.65% [at 30.7 µM] (inactive) |
| CCOc1ccc(NC(N)=O)cc1 |  | 2.81% (inactive) |
| CCOC(=O)COc1ccc2c(c1)CC(NCC(O)c1cccc(Cl)c1)CC2 (stereo not given) | 54.9 µM (active) |  |
| O=c1oc2c(O)c(O)cc3c(=O)oc4c(O)c(O)cc1c4c23 |  | -6.7% (inactive) |
| CC1(O)CSC(C)(O)CS1 (stereo not given) | 61.1 µM (active) |  |
| Cc1ccc(C=O)s1 |  | -0.0456% (inactive) |
| FC(F)(F)c1ccccc1 |  | 1.79% (inactive) |
| CCCCNc1ccc(C(=O)OCCN(CC)CC)cc1 | 2.37 µM (active) |  |
| Cc1c(-c2ccccc2)oc2c(C(=O)OCCN3CCCCC3)cccc2c1=O |  | 11.1% [at 30.7 µM] (inactive) |

| SMILES | Potency | activity change, negative = cytotoxicity |
| --- | --- | --- |
| Cc1cccc(C)c1NC(=O)CN1CCCCCC1 |  | -2.39% (inactive) |
| Cc1c[nH]c(=S)[nH]c1=O |  | -1.81% (inactive) |
| COc1ccccc1N1CCN(CCCNc2cc(=O)n(C)c(=O)n2C)CC1 | inactive |  |
| CC1(C)C(=O)N(Cl)C(=O)N1Br |  | -29.9% (inactive) |
| CCCCNCCCC |  | 5.51% (inactive) |
| ClC(Cl)Cl | inactive |  |
| FC(F)(F)C(Cl)(Cl)Cl |  | 10.9% (inactive) |
| C=O | inactive |  |
| OCCN(CCO)CCN(CCO)CCO |  | -20% (inactive) |
| CC(CNC1CCCCC1)OC(=O)c1ccccc1 (stereo not given) |  | -9.99% [at 30.7 µM] (inactive) |
| C[C@]12C(=O)OC(=O)[C@H]1[C@H]1C=C[C@@H]2C1 |  | 4.74% [at 95.1 µM] (inactive) |
| CCCc1c2oc(C(=O)O)cc(=O)c2cc2c(=O)cc(C(=O)O)n(CC)c12 |  | 9.25% (inactive) |
| CN1CCN(C2=Nc3cc(F)ccc3Cc3ccccc32)CC1 | 23.7 µM (active) |  |
| CC[C@H]1CC[C@H](NCc2cc3c(cc2OC)[C@H]2C[C@H]2C(=O)N3C)[C@H](c2ccccc2)N1 | 4.86 µM (active) |  |
| O=c1[nH]cnc2c1ncn2[C@@H]1O[C@H](CO)[C@@H](O)[C@H]1O |  | 17.2% (inactive) |
| O=C1CCCc2ccccc21 |  | -1.96% [at 95.1 µM] (inactive) |
| N#Cc1ccc(C(c2ccc(C#N)cc2)n2cncn2)cc1 | inactive |  |
| NC/C=C/C(=O)O |  | 6.88% (inactive) |
| CCOc1ccc(NS(=O)(=O)c2ccc(N)cc2)nn1 |  | 1.16% (inactive) |
| CC(=O)N(CC(O)CN(C(C)=O)c1c(I)c(C(=O)NCC(O)CO)c(I)c(C(=O)NCC(O)CO)c1I)c1c(I)c(C(=O)NCC(O)CO)c(I)c(C(=O)NCC(O)CO)c1I (stereo not given) |  | 5.49% [at 30.7 µM] (inactive) |
